For 38 compounds, outcome and AC50 results are on record in PubChem BioAssay (EPA / NIEHS).

Several values for one entry are separate records, joined by “and”; a condition that tells them apart may be missing. Equal values may be shown once. Results filed as inconclusive are left out. Some structures have more than one record in an assay (separate samples or runs), and their calls can disagree. Activity calls are given as the source filed them. The calls were made as follows: active = hit-call score of the fitted dose curve at least 0.9, where 1 is the maximum; inconclusive = response in the unintended direction; inactive = score below 0.9.

Chain of human Retinoid X Receptor beta (RXRb), RXRB (gene 6257) (P28702 whole entry, looked up): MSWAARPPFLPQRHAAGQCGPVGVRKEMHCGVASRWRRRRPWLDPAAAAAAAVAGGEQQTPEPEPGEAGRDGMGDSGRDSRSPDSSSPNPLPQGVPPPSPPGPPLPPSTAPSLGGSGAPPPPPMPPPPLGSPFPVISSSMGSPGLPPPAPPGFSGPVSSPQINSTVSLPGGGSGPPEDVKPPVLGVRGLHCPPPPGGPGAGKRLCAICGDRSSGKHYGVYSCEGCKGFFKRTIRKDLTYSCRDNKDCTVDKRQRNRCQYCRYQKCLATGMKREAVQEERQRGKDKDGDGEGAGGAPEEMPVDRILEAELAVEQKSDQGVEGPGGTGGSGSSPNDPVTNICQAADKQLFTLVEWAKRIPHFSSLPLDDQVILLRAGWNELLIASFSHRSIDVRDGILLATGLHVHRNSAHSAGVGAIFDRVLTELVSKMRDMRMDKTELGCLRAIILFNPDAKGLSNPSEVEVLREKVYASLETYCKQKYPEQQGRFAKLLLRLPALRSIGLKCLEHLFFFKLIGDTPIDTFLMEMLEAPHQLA

The test deals with human Retinoid X Receptor beta (RXRb), RXRB (gene 6257) (UniProt P28702). Briefly: ATG_RXRb_TRANS: Attagene TRANS-FACTORIAL HepG2 Assay for human Retinoid X Receptor beta (RXRb) (AID 2283013). The procedure:
ATG_TRANS is a cell-based, multiplexed-readout assay that uses HepG2, a human liver cell line, with measurements taken at 24 hours after chemical dosing in a 24-well plate.ATG_RXRb_TRANS is one of 30 assay component(s) measured or calculated from the ATG_TRANS assay. It is designed to make measurements of mRNA induction, a form of inducible reporter, as detected with fluorescence intensity signals by Reverse transcription polymerase chain reaction (RT-PCR) and Capillary electrophoresis technology.Data from the assay component ATG_RXRb_TRANS was analyzed into 1 assay endpoint. This assay endpoint, ATG_RXRb_TRANS, was analyzed in the positive analysis fitting direction relative to DMSO as the negative control and baseline of activity. Using a type of inducible reporter, measures of mRNA for gain-of-signal activity can be used to understand the reporter gene at the transcription factor-level as they relate to the gene RXRB. Furthermore, this assay endpoint can be referred to as a primary readout, because this assay has produced multiple assay endpoints where this one serves a reporter gene function. To generalize the intended target to other relatable targets, this assay endpoint is annotated to the nuclear receptor intended target family, where the subfamily is non-steroidal.
Human liver HepG2 cells are transiently transfected with multiple reporter transcription units (MRTUs) in 6-well plates using FuGene 6 reagent (Roche; 3 ml FuGene/1 mg DNA). The MRTU constructs are regulated by a cis-regulating element (promoter). […] A major difference between the CIS and TRANS system is that in CIS activities of endogenous TFs are measured, whereas the TRANS assay evaluates changes in activities of exogenous, chimeric NR-Gal4 proteins. […] At the end of 24 hour incubation, total RNA was isolated using TriZol reagent (Invitrogen). The isolated RNA is then reverse-transcribed using oligo(dT) primer and Mo-MLV reverse transcriptase (Invitrogen) with DNAse I (Ambion) treatment for 30 min. The one-tenth of the produced cDNA was amplified by PCR using Taq DNA polymerase (Invitrogen) and two reporter sequence-specific primers. The PCR products were fluorescently labeled by primer extension with 6-arboxyfluorescein (6-FAM) 5'-labeled reporter sequence-specific primer (2 min at 95 C, 20 s at 68 C and 10 min at 72 C) and these products were digested with 5U of HpaI (New England Biolabs) for 2h at 37 C. The fragments were purified using Qiaquick PCR columns (Qiagen), analyzed on an ABI 3130xL genetic analyzer (Applied Biosystems) with peak positions identified by using a set of X-rhodamine (ROX)-labeled MapMarker1000 molecular weight standards (BioVentures). The raw capillary electrophoresis data was processed using Attagraph software (Attagene).
As for `c1cc2c3c(cccc3c1)CC2`, the outcome was inactive. In the case of `CCNc1nc(Cl)nc(NC(C)(C)C)n1`, the AC50 is 49.1 µM (active).

In the case of `Cc1ccc(N)cc1N`, the call was inactive. Still for that read-out and setting: the entry for `Cc1ccc2c(c1N)C(=O)c1ccccc1C2=O` is “inactive”; for `CSC(C)(C)C=NO` it is “inactive”. Take `CC(C)(C)c1ccccc1OP(=O)(Oc1ccccc1)Oc1ccccc1`: the result was inactive. On the same count and under the same terms, the entry for `ClC(Cl)c1ccccc1` is “inactive”; for `CCOC(=O)c1ccccc1C(=O)OCC` it is “inactive”.

In the case of `CCCCc1ccc(O)cc1`, the AC50 is 64.2 µM (active). Regarding `COP(N)(=S)OC`, the result was inactive. Turning to `CCCCCCCc1ccc(O)cc1`, the result was inactive; the AC50 is 11.1 µM (active) and 48.7 µM (active). As to `N#Cc1ccc(O)cc1`, the compound was called inactive. Take `O=C(O)C(F)(OC(F)(F)C(F)(F)C(F)(F)F)C(F)(F)F` (stereo not given): the call was inactive. With `CC(C)Nc1ccc(Nc2ccccc2)cc1`, the compound was classed as inactive. Still for that read-out and setting: the entry for `O=C(O)C(F)(F)OC(F)(F)C(F)(F)OC(F)(F)F` is “inactive”.

`OCC(F)(F)OC(F)(F)C(F)(F)OC(F)(F)C(F)(F)OC(F)(F)CO`: the AC50 was 17.4 µM (active). As for `CCN(CC)c1ccccc1`, the result was inactive. Regarding `CC(C)(C)c1ccc(O)cc1`, the AC50 is 69.3 µM (active). As for `C/C(=N\NC(=O)Nc1cc(F)cc(F)c1)c1ncccc1C(=O)O`, the compound was classed as inactive. For the compound `c1ccc2c(c1)Nc1ccccc1S2`, the half-maximal activity concentration (AC50) is 3.98 µM (active). On the same count and under the same terms, the same measure for `CCC(C)(C)c1ccc(O)cc1`: 9.83 µM (active).

Take `NNC(N)=S`: the compound was called inactive. For the compound `Cc1c([N+](=O)[O-])cc2c(c1[N+](=O)[O-])C(C)(C)CC2(C)C`, the AC50 is 1.37 µM (active). As for `OCC(F)(F)OC(F)(F)C(F)(F)OC(F)(F)C(F)(F)OC(F)(F)F`, the AC50 is 32.2 µM (active) and the result was inactive.

Turning to `CCOc1ccc(C(C)(C)COCc2cccc(Oc3ccccc3)c2)cc1`, the call was inactive.

As to `ClC1=C(Cl)C2(Cl)C3C(Cl)C(Cl)CC3C1(Cl)C2(Cl)Cl` (stereo not given), the AC50 was 23.8 µM (active).

`Nc1ccc(Cl)cc1`: the compound was classed as inactive.

For the compound `CC(Cc1ccc(OCC(=O)O)cc1)NCC(O)c1csc(C(F)(F)F)n1` (stereo not given), the compound was called inactive. On the same count and under the same terms, the same measure for `O=P(OCC(Br)CBr)(OCC(Br)CBr)OCC(Br)CBr` (stereo not given): “inactive”; for `Nc1ccc(Sc2ccc(N)cc2)cc1`: “inactive”. For `CCOP(=S)(Oc1ccc([N+](=O)[O-])cc1)c1ccccc1` (stereo not given), the AC50 is 2.35 µM (active).

For `CNC(=O)Oc1ccc(N(C)C)c(C)c1`, the outcome was inactive. The same measure, in the same setting: the same measure for `CCCCC(CC)COP(=O)(Oc1ccccc1)Oc1ccccc1` (stereo not given): “inactive”; for `CCCCN(CCCC)N=O`: “inactive”. Still for that read-out and setting: the entry for `CCOP(=S)(OCC)SCS(=O)(=O)CC` is “inactive”. Turning to `CCCCN(CC)C(=O)SCCC`, the AC50 was 59.1 µM (active). Take `CCC1(c2ccccc2)C(=O)N=C(O)NC1=O` (stereo not given): the compound was called inactive. Same read-out and setting: the same measure for `N#Cc1cc([N+](=O)[O-])ccc1N`: “inactive”.

For orientation: AC50 means the concentration giving half of the maximal activity seen.
